# Bioassay records deposited in PubChem BioAssay by National Center for Advancing Translational Sciences (NCATS).
# Vaccinia mCherry: qHTS for Stage-Specific Inhibitors of Vaccinia Orthopoxvirus: mCherry Reporter Primary qHTS. Potency, µM (series often up to 36.5 µM), hits mostly inhibitors. 0.63% of 310,000 active. Vaccinia virus mCherry reporter infection, fluorescence. AID 720579, 2013; calls by dose curve; tested in A549 cells; also: nearly all actives have a fitted effect of over 35% in size
# HCV inhibitor: qHTS Assay for Inhibitors of Hepatitis C Virus (HCV). Huh7.5.1 HCVcc-Cre infection, luciferase reporter, 44 h. Potency, µM (series often up to 41.8 µM), usual class: inhibitors. 3.4% of 340,000 active. AID 651820, 2012
#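 Whole-lifecycle infectious HCVcc-Cre system; cells 1,000/well, compound then virus (~0.5 moi) added 4 h after plating, 44 h culture. Luciferase read 15 sec following 15 min substrate incubation, room temp.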
# Pf growth 48h: Primary qHTS for delayed death inhibitors of the malarial parasite plastid, 48 hour incubation; 5.9% of 310,000 active; P. falciparum luciferase growth in erythrocytes, 48 h; Potency, µM (doses to about 28.7 µM), actives largely listed as inhibitors; AID 504832, 2011
#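 Luminescence readout; reporter = integrated firefly luciferase in P. falciparum. RBC culture at 2% hematocrit, 0.1% parasitemia final, 37 C/5% CO2; decreased signal taken as growth inhibition.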
# NS1 function inh: qHTS Assay for Inhibitors of Influenza NS1 Protein Function. AID 2326, 2010. Potency, µM (top dose mostly 46.1 µM). 0.4% of 270,000 active; calls by dose curve; also: actives are rising curves; nearly all actives have a fitted effect of over 50% in size
#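 In this qHTS, NS1 from influenza A is expressed in budding yeast, where it slows growth. Cells are switched from glucose to 2% galactose medium (pH 6.0, -URA), treated with compound, and growth recovery is read at OD600.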
# Pf growth 96h: Primary qHTS for delayed death inhibitors of the malarial parasite plastid, 96 hour incubation; P. falciparum luciferase reporter growth, 96 h; Potency, µM (highest dose often 28.7 µM), hits mostly inhibitors; 6.9% of 320,000 active
#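 Readout is luminescence from an integrated firefly luciferase in P. falciparum. Red cells, 2% hematocrit and 0.05% parasitemia final, were cultured with compound through two parasite generations (96 hours) at 37 C, 5% CO2.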
# Vaccinia Venus: qHTS for Stage-Specific Inhibitors of Vaccinia Orthopoxvirus: Venus Reporter Primary qHTS; Potency, µM (titrated, usually from 36.5 µM), usual class: inhibitors; Vaccinia virus Venus reporter expression, fluorescence; 0.46% of 330,000 active; calls by dose curve; tested in A549 cells; also: nearly all actives have a fitted effect of over 30% in size
# Numbers stand for hits; i = inactive; ? = inconclusive; nt = no result given; [ ] = another dose, or the depositor's remark. This is a sample that favours compounds with a hit; in the whole collection about 11% have one here. Unless noted, calls follow the shape of the dose curve; as a rule, active = well fitted inhibition curve with a large enough effect; inconclusive = small, poorly fitted or top-dose-only effect, or another doubt; inactive = no such curve, though single readings can be large or run the other way.
SMILES,Vaccinia mCherry,HCV inhibitor,Pf growth 48h,NS1 function inh,Pf growth 96h,Vaccinia Venus
Cc1cccc(C)c1NC(=O)C(c1cccs1)N(Cc1ccco1)C(=O)Cn1nnc2ccccc21 (configuration not stated),nt,i,6.57µM,i,nt,i
Cc1ccc(CCc2nnc(SCC(=O)Nc3cccc(Cl)c3)n2-c2ccccc2)o1,i,i,?,i,i,?
Cc1ccc(C(=O)NCCc2csc(C)n2)cc1,i,i,i,i,i,i
O=C(NCc1ccco1)C(c1ccccc1)N(CC1CCCO1)C(=O)Cn1nnc2ccccc21 (configuration not stated),i,i,?,?,i,i
c1ccc(CCSc2ncnc3nc[nH]c23)cc1,i,13µM,i,i,i,i
CNC[C@@H](Cc1ccccc1)NC[C@@H](CC1CCCCC1)NCCCc1ccccc1,?,?,?,i,?,?
Fc1ccc(CNC(=S)NCc2cccc(Cl)c2)cc1,i,i,?,?,10µM,i
COCCn1c(C)cc(/C=C(\C#N)C(=O)OCC(=O)N(C)c2c(N)n(Cc3ccccc3)c(=O)[nH]c2=O)c1C,i,i,?,nt,13µM,i
CCc1ccc(C(C)NC(=O)COC(=O)c2ccc(-n3cnnn3)cc2)cc1 (configuration not stated),nt,i,nt,nt,nt,nt
O=[N+]([O-])c1ccc(S(=O)(=O)Nc2ccc(-c3csc(-c4ccccc4)n3)cc2)cc1,nt,nt,i,i,i,nt
COc1ccccc1N1CCN(S(=O)(=O)c2ccccc2)CC1,i,i,?,i,nt,i
CCN1C(=NCc2cc(OC)c(OC)c(OC)c2)N[C@@H](c2cccc(C(F)(F)F)c2)C(C(=O)OC)=C1C,i,?,?,i,2.62µM,i
Cc1ccc2nc(SCC(=O)N(C)C3CCS(=O)(=O)C3)[nH]c2c1 (configuration not stated),nt,i,?,nt,i,nt
O=C(c1ccco1)N1CCN(c2nc(C(F)(F)F)nc3c2nnn3Cc2ccccc2)CC1,nt,4µM,9.3µM,?,nt,nt
COc1cc(OC)c(S(=O)(=O)Nc2ccccc2N2CCCCC2)cc1NC(C)=O,nt,i,9.3µM,i,9.3µM,nt
COC(=O)C1=C(C(=O)OC)[C@]2([C@@H]3CCCCN[C@@H](Cc4ccccc4)C(=O)N3Cc3ccccc3)C=C[C@H]1O2,i,7.94µM,nt,nt,nt,i
COc1ccc(-c2cc3cc4c(cc3cn2)OCO4)cc1,i,i,nt,nt,nt,i
CCc1ccc2[nH]c3nc(SCCN4CCOCC4)nnc3c2c1,nt,?,i,i,9.28µM,nt
COc1ccccc1OCC(=O)N/N=C/c1cccc2cccnc12,?,i,i,i,13.1µM,i
CCSc1nnc2c(n1)[nH]c1c(C)cccc12,?,31.6µM,nt,i,nt,?
Cc1cnc(NC(=O)c2cc3c(s2)CCCC3)s1,nt,?,nt,i,i,i
Clc1ccc(-c2nc(CSc3ccccn3)cs2)cc1,i,nt,nt,nt,nt,i
O=C(CC1CCCCC1)N1CCN(c2ccccn2)CC1,i,i,i,i,i,i
C=C[C@H]1CN2CC[C@H]1C[C@H]2[C@H](O)c1ccnc2ccccc12,i,i,0.15µM,nt,?,i
O=C1C=C(Nc2cccc3cccnc23)c2ccccc2C1=O,?,?,2.08µM,i,i,i
SMILES,Vaccinia mCherry,HCV inhibitor,Pf growth 48h,NS1 function inh,Pf growth 96h,Vaccinia Venus
COc1ccc(NC(=O)Nc2nnc(N3CCCCCC3)s2)cc1,i,nt,nt,nt,nt,i
CCCCCn1c(=N)n(CC(O)COc2ccccc2OC)c2ccccc21 (configuration not stated),?,11µM,4.7µM,i,?,?
Cc1nn(Cc2c(Cl)cccc2Cl)c(C)c1NC(=O)c1cc(C(C)C)on1,i,?,nt,i,9.3µM,i
CN(CC(=O)Nc1ccc(N2CCOCC2)cc1)C(=O)CCc1cc(C(C)(C)C)c(O)c(C(C)(C)C)c1,i,i,3.3µM,nt,9.3µM,i
O=[N+]([O-])c1ccc(OC/C=C2\Oc3ccc([N+](=O)[O-])cc3C2N2CCOCC2)cc1 (configuration not stated),nt,?,?,i,i,i
CCN(CC)CCNC(=O)c1ccc(NC(=O)c2ccc(Cl)c(S(=O)(=O)Nc3ccccc3OC)c2)cc1,nt,nt,?,i,2.3µM,nt
COc1cc(N/N=C/c2ccccc2O)ncn1,14µM,?,?,i,?,?
CC(C)(C)c1cc(C(=O)NC2CC2)n(Cc2ccc(F)cc2)n1,i,i,?,i,?,i
O=S(=O)(NCC(c1cccnc1)N1CCN(c2ccccc2)CC1)c1cc(F)ccc1F (configuration not stated),i,i,10µM,i,i,i
COc1cccc(CN(C)C(=O)c2ccc3c(=O)n4c(nc3c2)CCC4)c1,i,i,i,nt,i,i
O=C(c1cccs1)N1CCN(Cc2nc(-c3ccccc3)no2)CC1,i,nt,nt,nt,nt,i
CCCCCNC(=O)c1cc(S(=O)(=O)N2CCCC2)ccc1F,i,i,i,i,11.7µM,i
O=C(C1=C[C@H](c2ccccc2)C[C@H](OCCCCO)O1)N1CCN(Cc2ccc3c(c2)OCO3)CC1,i,?,?,i,?,i
O=C(N/N=C/c1ccc[nH]1)c1ccccc1[N+](=O)[O-],i,i,i,i,?,i
Cc1nc(NC(=O)/C=C/c2ccco2)sc1C,?,i,i,i,i,i
CCOC(=O)C1CCCN(C(=O)Cn2nc(Cc3cccnc3)c3ccccc3c2=O)C1 (configuration not stated),i,i,nt,i,7.4µM,i
Cc1ccc(OCCn2cc(C#N)c3ccccc32)cc1,nt,?,8.3µM,i,?,i
Cc1cc(C(=O)CN2C(=O)C(=O)N(C)C2=O)c(C)n1-c1cccc(S(=O)(=O)N2CCOCC2)c1,?,i,i,i,i,i
COc1ccc(CCC(=O)NC2CCCCC2)cc1,nt,i,i,i,15µM,nt
CC(C)Oc1ccc(CNC(=O)Cn2c(=O)c3cccn3c3cccnc32)cc1,i,i,i,i,15µM,i
CN(C)c1cccc(C(=O)N(Cc2ccccc2)Cc2ccccc2)c1,nt,i,i,i,10.4µM,nt
O=C(Cn1[nH]c(=O)c2ccccc2c1=O)OCC(=O)N1CCCc2ccccc21,i,i,i,i,i,i
O=C(NC12CC3CC(CC(C3)C1)C2)N1CCN(c2ccccn2)CC1,i,i,11.7µM,i,i,i
COCCNC(=O)C(c1ccc(F)cc1)N(C(=O)CCC(=O)Nc1ccccn1)c1ccc(C)cc1 (configuration not stated),i,i,i,i,1.31µM,i
